# Laboratory results from the supplement of paper PMC12067093, “Discovery and optimisation of a covalent ligand for TRIM25 and its application to targeted protein ubiquitination” (Chemical Science, 2025).
# The full data set covers some 21,000 targets. This sample favours those with the largest changes.
# Compound: CC1Cc2ccccc2N1C(=O)C1CCCN(C1)C(=O)CCl (mixture of isomers) [TRIM25 ligand 11 (diastereomer mixture)]
# Assay: probe-labelled cysteine peptide fold change vs DMSO (competition) (log2 fold change); higher = less target engagement (more negative = stronger competition)
# Settings: THP-1, incubation time: 4 h
# 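Also: competitive chemoproteomic profiling in live THP-1 cells with an iodoacetamide desthiobiotin (IA-DTB) probe, comparing probe-labelled peptide intensities in compound-treated cells against DMSO-treated controls.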
# UniProt Q71F56, sequence (Q71F56 whole entry, looked up): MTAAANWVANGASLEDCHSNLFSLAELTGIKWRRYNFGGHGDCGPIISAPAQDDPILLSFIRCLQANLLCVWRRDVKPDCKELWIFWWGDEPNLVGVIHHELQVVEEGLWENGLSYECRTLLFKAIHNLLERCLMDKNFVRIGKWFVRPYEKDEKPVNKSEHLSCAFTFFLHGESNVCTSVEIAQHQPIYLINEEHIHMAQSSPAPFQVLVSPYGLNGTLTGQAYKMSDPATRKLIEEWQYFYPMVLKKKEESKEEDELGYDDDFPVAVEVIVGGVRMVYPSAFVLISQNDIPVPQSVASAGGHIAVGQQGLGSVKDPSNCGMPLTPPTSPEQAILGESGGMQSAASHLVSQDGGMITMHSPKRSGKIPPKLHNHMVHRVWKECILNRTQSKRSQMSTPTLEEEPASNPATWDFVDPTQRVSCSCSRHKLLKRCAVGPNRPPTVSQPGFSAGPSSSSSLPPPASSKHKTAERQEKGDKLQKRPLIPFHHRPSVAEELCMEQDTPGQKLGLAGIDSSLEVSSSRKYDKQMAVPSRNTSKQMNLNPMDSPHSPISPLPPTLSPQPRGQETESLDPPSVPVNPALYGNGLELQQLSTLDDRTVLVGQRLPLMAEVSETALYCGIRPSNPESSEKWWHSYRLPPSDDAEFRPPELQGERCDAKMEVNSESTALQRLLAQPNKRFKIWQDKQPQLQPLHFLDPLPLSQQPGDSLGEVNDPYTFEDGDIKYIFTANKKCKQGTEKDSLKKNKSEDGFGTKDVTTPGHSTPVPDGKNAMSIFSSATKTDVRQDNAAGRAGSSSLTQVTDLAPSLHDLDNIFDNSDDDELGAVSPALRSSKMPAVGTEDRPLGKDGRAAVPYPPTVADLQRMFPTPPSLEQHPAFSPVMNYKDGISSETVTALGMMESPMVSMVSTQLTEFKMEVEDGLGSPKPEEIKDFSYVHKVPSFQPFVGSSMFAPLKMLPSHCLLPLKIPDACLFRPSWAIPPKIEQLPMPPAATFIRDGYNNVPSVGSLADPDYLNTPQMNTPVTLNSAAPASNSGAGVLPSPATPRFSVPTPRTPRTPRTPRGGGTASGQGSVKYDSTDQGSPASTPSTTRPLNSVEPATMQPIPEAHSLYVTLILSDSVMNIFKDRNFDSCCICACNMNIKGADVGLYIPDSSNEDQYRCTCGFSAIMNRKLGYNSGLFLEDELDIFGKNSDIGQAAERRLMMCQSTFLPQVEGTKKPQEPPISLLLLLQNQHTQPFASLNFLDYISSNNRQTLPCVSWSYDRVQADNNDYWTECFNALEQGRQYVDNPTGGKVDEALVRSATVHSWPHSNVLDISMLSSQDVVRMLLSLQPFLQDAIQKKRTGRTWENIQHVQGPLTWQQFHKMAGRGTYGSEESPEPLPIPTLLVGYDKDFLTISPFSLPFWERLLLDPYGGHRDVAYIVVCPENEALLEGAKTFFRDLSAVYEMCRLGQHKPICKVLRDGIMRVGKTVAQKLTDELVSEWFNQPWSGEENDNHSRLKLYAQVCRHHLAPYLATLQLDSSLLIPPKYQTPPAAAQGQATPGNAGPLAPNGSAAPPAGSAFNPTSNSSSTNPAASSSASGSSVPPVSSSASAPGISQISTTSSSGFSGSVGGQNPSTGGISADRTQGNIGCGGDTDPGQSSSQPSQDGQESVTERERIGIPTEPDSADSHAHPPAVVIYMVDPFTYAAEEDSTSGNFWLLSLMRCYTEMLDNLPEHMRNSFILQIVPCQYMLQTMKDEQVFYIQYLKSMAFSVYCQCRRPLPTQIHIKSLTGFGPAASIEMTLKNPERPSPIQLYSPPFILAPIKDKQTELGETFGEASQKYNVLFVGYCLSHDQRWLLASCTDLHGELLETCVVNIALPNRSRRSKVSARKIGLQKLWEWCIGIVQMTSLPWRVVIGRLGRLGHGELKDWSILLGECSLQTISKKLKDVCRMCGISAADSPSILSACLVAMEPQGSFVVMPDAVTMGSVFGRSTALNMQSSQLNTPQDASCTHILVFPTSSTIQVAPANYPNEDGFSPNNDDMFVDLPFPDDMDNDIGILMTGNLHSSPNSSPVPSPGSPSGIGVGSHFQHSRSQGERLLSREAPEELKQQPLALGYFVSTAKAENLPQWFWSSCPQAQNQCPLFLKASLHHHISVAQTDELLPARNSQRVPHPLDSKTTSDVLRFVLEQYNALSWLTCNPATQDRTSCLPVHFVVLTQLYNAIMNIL
# UniProt Q9NX58, sequence (Q9NX58 whole entry, looked up): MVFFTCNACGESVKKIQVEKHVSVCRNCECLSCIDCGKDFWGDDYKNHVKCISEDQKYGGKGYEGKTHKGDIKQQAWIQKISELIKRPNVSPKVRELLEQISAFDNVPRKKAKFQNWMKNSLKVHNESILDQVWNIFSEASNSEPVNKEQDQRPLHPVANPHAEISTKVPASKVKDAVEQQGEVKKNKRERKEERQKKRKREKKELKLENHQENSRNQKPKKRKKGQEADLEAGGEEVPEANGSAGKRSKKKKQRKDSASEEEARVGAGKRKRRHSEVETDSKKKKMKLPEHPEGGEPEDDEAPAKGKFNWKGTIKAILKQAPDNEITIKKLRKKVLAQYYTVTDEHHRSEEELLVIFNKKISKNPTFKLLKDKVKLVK
# UniProt P48449, sequence (P48449 whole entry, looked up): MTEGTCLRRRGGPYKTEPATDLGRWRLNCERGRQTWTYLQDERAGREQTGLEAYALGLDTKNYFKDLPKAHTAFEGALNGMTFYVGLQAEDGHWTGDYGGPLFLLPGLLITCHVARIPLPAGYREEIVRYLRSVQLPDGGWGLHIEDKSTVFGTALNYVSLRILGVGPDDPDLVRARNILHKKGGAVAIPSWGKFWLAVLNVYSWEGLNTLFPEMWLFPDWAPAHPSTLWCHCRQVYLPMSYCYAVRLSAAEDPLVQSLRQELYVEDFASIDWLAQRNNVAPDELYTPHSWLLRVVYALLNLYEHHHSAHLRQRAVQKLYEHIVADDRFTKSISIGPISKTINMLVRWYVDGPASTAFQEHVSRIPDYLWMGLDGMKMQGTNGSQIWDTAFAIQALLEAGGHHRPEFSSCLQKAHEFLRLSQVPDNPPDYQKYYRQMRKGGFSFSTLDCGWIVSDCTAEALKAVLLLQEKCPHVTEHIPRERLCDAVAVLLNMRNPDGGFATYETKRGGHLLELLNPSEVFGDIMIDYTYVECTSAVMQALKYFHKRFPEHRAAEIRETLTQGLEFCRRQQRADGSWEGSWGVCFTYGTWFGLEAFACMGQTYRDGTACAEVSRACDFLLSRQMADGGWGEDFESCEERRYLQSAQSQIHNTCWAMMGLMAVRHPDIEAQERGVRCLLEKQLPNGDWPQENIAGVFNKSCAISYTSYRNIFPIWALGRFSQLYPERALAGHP
# UniProt Q15555, sequence (Q15555 whole entry, looked up): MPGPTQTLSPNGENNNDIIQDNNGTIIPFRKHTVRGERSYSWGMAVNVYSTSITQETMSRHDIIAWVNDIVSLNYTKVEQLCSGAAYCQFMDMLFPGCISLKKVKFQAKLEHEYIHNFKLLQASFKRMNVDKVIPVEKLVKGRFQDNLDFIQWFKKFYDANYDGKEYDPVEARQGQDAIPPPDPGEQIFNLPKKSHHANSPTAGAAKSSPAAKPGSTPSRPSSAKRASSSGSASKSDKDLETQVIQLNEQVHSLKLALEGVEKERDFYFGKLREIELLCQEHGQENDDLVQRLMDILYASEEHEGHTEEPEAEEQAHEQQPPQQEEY
# UniProt Q13615, sequence (Q13615 whole entry, looked up): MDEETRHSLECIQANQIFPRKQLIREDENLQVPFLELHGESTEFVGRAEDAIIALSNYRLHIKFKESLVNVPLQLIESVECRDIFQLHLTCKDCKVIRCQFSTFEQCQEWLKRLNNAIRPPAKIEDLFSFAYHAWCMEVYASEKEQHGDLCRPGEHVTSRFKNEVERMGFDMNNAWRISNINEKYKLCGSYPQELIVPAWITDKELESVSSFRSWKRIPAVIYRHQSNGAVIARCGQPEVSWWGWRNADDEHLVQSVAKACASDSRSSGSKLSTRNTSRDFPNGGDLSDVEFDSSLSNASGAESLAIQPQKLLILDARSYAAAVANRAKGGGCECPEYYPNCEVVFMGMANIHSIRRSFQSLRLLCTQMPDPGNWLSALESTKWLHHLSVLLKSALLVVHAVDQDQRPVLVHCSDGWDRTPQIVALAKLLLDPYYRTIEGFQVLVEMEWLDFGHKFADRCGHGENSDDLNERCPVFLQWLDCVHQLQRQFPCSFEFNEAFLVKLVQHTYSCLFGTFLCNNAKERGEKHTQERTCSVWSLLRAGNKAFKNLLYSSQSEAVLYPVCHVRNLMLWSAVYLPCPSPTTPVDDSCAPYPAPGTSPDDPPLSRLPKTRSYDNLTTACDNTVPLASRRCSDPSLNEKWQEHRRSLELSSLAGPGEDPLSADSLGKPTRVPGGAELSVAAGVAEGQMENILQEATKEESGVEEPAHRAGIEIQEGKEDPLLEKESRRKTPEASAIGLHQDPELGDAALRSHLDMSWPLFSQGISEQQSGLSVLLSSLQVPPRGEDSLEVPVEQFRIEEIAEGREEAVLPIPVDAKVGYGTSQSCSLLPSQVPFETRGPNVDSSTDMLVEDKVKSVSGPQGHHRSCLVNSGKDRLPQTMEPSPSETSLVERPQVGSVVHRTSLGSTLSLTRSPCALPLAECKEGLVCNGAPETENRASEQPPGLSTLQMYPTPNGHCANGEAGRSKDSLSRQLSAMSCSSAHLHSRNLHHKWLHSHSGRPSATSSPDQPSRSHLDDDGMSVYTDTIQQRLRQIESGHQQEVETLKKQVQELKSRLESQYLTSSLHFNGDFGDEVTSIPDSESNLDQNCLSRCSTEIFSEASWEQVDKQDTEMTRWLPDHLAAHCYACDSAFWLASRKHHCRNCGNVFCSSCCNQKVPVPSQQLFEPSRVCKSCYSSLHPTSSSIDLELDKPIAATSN
# UniProt O43513, sequence (O43513 whole entry, looked up): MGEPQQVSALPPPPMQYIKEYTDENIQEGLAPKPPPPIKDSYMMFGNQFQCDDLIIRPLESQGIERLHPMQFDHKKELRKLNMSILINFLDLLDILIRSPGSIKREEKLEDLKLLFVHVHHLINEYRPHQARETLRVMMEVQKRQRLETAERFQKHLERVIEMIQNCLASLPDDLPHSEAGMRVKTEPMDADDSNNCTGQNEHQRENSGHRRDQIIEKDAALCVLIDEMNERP
target,measurement,setting,value
MIS18A_Q9NYP9_85_AQLEEEAAAAEERPLVFLCSGCR (UniProt Q9NYP9),probe-labelled cysteine peptide fold change,10 µM,-0.0813
MIA3_Q5JRA6_1513_AGLEDECK (UniProt Q5JRA6),probe-labelled cysteine peptide fold change,10 µM,0.0174
MYO18A_Q92614_1046_LHFVHCFLPVAEGWAGEPR (UniProt Q92614),probe-labelled cysteine peptide fold change,10 µM,0.231
same,probe-labelled cysteine peptide fold change,50 µM,0.422
NCAPG2_Q86XI2_776_NRECLLSAPR (UniProt Q86XI2),probe-labelled cysteine peptide fold change,10 µM,-0.0525
same,probe-labelled cysteine peptide fold change,50 µM,-0.00285
MOV10_Q9HCE1_650_LVSAQFPIDHFTHIFIDEAGHCMEPESLVAIAGLMEVK (UniProt Q9HCE1),probe-labelled cysteine peptide fold change,10 µM,0.00257
MYCBP2_O75592_4406+4413_NEEHCLPCLHGCDK (UniProt O75592),probe-labelled cysteine peptide fold change,10 µM,-0.0669
MOB4_Q9Y3A3_134_HTLDGAACLLNSNK (UniProt Q9Y3A3),probe-labelled cysteine peptide fold change,10 µM,-0.19
same,probe-labelled cysteine peptide fold change,50 µM,-0.629
MAD1L1_Q9Y6D9_662_LTSLYAEHPGDCLIFK (UniProt Q9Y6D9),probe-labelled cysteine peptide fold change,10 µM,0.00589
same,probe-labelled cysteine peptide fold change,50 µM,-0.0309
MATR3_P43243_296_GYPHLCSICDLPVHSNK (UniProt P43243),probe-labelled cysteine peptide fold change,10 µM,-0.0503
same,probe-labelled cysteine peptide fold change,50 µM,0.00253
MTA2_O94776_209_ALDCSSSIR (UniProt O94776),probe-labelled cysteine peptide fold change,10 µM,-0.025
MTHFS_P49914_180_EQICLQVPVNENDMK (UniProt P49914),probe-labelled cysteine peptide fold change,10 µM,-0.00999
MAPRE2_Q15555_279_EIELLCQEHGQENDDLVQR (UniProt Q15555),probe-labelled cysteine peptide fold change,10 µM,-0.0442
same,probe-labelled cysteine peptide fold change,50 µM,-0.23
MRPL45_Q9BRJ2_151_DIFIEAHLCLNNSDHDR (UniProt Q9BRJ2),probe-labelled cysteine peptide fold change,10 µM,-0.648
same,probe-labelled cysteine peptide fold change,50 µM,-0.159
NASP_P49321_568_LGEVSVESENYVQAVEEFQSCLNLQEQYLEAHDR (UniProt P49321),probe-labelled cysteine peptide fold change,10 µM,-0.127
same,probe-labelled cysteine peptide fold change,50 µM,0.217
MAP10_Q9P2G4_605_TVDCSK (UniProt Q9P2G4),probe-labelled cysteine peptide fold change,10 µM,-0.174
same,probe-labelled cysteine peptide fold change,50 µM,-0.0642
NCAPH_Q15003_114_FTNTQITEHYSTCIK (UniProt Q15003),probe-labelled cysteine peptide fold change,10 µM,0.199
same,probe-labelled cysteine peptide fold change,50 µM,-0.135
LYAR_Q9NX58_6+9_VFFTCNACGESVKK (UniProt Q9NX58),probe-labelled cysteine peptide fold change,10 µM,-0.135
same,probe-labelled cysteine peptide fold change,50 µM,-0.2
MTA3_Q9BTC8_109_CSVALLNETESVLSYLDK (UniProt Q9BTC8),probe-labelled cysteine peptide fold change,10 µM,0.851
MRPL38_Q96DV4_290_QDQPIDFSEDARPSPCYQLAQR (UniProt Q96DV4),probe-labelled cysteine peptide fold change,10 µM,-0.028
MTMR3_Q13615_188_LCGSYPQELIVPAWITDK (UniProt Q13615),probe-labelled cysteine peptide fold change,10 µM,0.105
same,probe-labelled cysteine peptide fold change,50 µM,0.265
MED13L_Q71F56_1457_LGQHKPICK (UniProt Q71F56),probe-labelled cysteine peptide fold change,10 µM,-0.182
same,probe-labelled cysteine peptide fold change,50 µM,-0.263
MKNK2_Q9HBH9_136_EVEMLYQCQGHR (UniProt Q9HBH9),probe-labelled cysteine peptide fold change,10 µM,0.495
same,probe-labelled cysteine peptide fold change,50 µM,0.556
LYPLA2_O95372_213_TYPGVMHSSCPQEMAAVK (UniProt O95372),probe-labelled cysteine peptide fold change,10 µM,0.0451
MIF4GD_A9UHW6_150_EEEVDCLVLQLHR (UniProt A9UHW6),probe-labelled cysteine peptide fold change,10 µM,0.222
MINK1_Q8N4C8_129_EDCIAYICR (UniProt Q8N4C8),probe-labelled cysteine peptide fold change,10 µM,0.00524
MAP1S_Q66K74_841_HDPLPDPLKVPPPLPDPSSICMVDPEMLPPK (UniProt Q66K74),probe-labelled cysteine peptide fold change,10 µM,-0.202
METTL18_O95568_48_CSAEQFDLPQDHLWEHK (UniProt O95568),probe-labelled cysteine peptide fold change,10 µM,-0.285
MSH6_P52701_1158+1165_QAGLLAVMAQMGCYVPAEVCR (UniProt P52701),probe-labelled cysteine peptide fold change,10 µM,-0.115
same,probe-labelled cysteine peptide fold change,50 µM,-0.66
MAN2C1_Q9NTJ4_29_FVSPLYFTDCNLR (UniProt Q9NTJ4),probe-labelled cysteine peptide fold change,10 µM,0.111
NAPA_P54920_84_HDAATCFVDAGNAFK (UniProt P54920),probe-labelled cysteine peptide fold change,10 µM,0.0886
same,probe-labelled cysteine peptide fold change,50 µM,0.00981
MBTPS2_O43462_386_SSSSSFCIIPSLETHTR (UniProt O43462),probe-labelled cysteine peptide fold change,10 µM,-0.0619
MFN1_Q8IWA4_513_LCSDFQEDIVFR (UniProt Q8IWA4),probe-labelled cysteine peptide fold change,10 µM,0.257
same,probe-labelled cysteine peptide fold change,50 µM,0.355
LSS_P48449_484_LCDAVAVLLNMR (UniProt P48449),probe-labelled cysteine peptide fold change,10 µM,-0.0996
same,probe-labelled cysteine peptide fold change,50 µM,-0.128
MED7_O43513_223_DAALCVLIDEMNERP (UniProt O43513),probe-labelled cysteine peptide fold change,10 µM,0.0565
same,probe-labelled cysteine peptide fold change,50 µM,-0.131
MICAL2_O94851_1059_PHFIHCK (UniProt O94851),probe-labelled cysteine peptide fold change,10 µM,0.00568
same,probe-labelled cysteine peptide fold change,50 µM,0.0284
MYH3_P11055_1412_CASLEK<|>MYH1_P12882_1415_CASLEK<|>MYH8_P13535_1414_CASLEK<|>MYH2_Q9UKX2_1417_CASLEK<|>MYH13_Q9UKX3_1415_CASLEK<|>MYH4_Q9Y623_1415_CASLEK (UniProt Q9Y623+Q9UKX3+Q9UKX2+P13535+P12882+P11055),probe-labelled cysteine peptide fold change,10 µM,0.356
same,probe-labelled cysteine peptide fold change,50 µM,0.307
MAU2_Q9Y6X3_145_AIQISQQTPYWHCR (UniProt Q9Y6X3),probe-labelled cysteine peptide fold change,10 µM,-0.167
same,probe-labelled cysteine peptide fold change,50 µM,0.0177
MDH2_P40926_93_GCDVVVIPAGVPR (UniProt P40926),probe-labelled cysteine peptide fold change,10 µM,-0.0615
same,probe-labelled cysteine peptide fold change,50 µM,0.0728
